Experiment [1] addresses Cellular tumor antigen p53 (Homo sapiens) (UniProt P04637). Briefly: Primary qHTS for small molecule compounds that upregulate eGFP-tagged delta133p53alpha (in N-terminal) cells. (AID 2060322).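 For activation: series mostly up to about 56 µM; 0% = DMSO vehicle and 100% = reference activator.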 Note: nearly all actives have a fitted effect of over 75% in size. Note: potency is the fitted concentration of half-maximal effect. The following applies: NCI-H358 eGFP-delta133p53alpha fluorescence, 24 h; activation: hits give high values. An outline of the steps: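 NCI-H358 cells pre-induced 24 h with 10 ng/ml doxycycline to express N-terminal eGFP-delta133p53alpha, then dosed 24 h at 37C without doxycycline; fixed, Hoechst-stained, GFP intensity by laser scanning cytometry, normalized to DMSO (0%) and 57.5 uM 5-azacytidine (100%).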

In experiment [2] the target is Aldehyde dehydrogenase, mitochondrial (Homo sapiens) (UniProt P05091). Briefly: qHTS for Inhibitors of the Aldehyde Dehydrogenase Family (ALDH2) Primary screen (AID 2061308).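 Note: plate controls were vehicle for no effect and reference inhibitor for full effect; nearly all actives have a fitted effect of over 55% in size.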
Experiment [3] concerns the target Retinaldehyde dehydrogenase 3 (Homo sapiens) (UniProt P47895). Briefly: qHTS for Inhibitors of the Aldehyde Dehydrogenase Family (ALDH1A3) Primary screen (AID 2061315).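 Note: plate controls were DMSO vehicle for no effect and reference inhibitor for full effect.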

Inconclusive results are not listed. Unmarked numbers belong to inactive results. Activity calls are given as the source filed them. Calls come from the whole dose curve; as a rule, active = well fitted curve in the direction sought with a large enough effect; inconclusive = small, poorly fitted or top-dose-only effect, or another doubt; inactive = no such curve, though single readings can be large; an effect the other way counts as inactive or inconclusive. Numbered stars: 1 amine (or outer) side, 2 acyl side, 3 side chain; on linkers, the order of the positions; unused ones are H or OH. Square brackets hold non-standard residues; d marks the D form. Peptide text beside a SMILES is read from it. * marks the point of attachment. ξ: configuration not given here. X9 = CCC(C)(N*)C(=O)C1CC[C@@H](C(=O)N[C@@H](Cc2ccccc2)C(=O)NCC(=O)O)N1; dPhe(4-Cl) = N[C@H](Cc1ccc(Cl)cc1)C(=O)O; d2Nal = N[C@H](Cc1ccc2ccccc2c1)C(=O)O; X8 = O=C([C@@H]1CC(O)CN1[*:1])[*:2]; aIle = CC[C@@H](C)[C@H](N)C(=O)O; dCit = NC(=O)NCCC[C@@H](N)C(=O)O; d3Pal = N[C@H](Cc1cccnc1)C(=O)O; Thr(3ξ) = CC(O)[C@H](N)C(=O)O; ξIva = CCC(C)(N)C(=O)O; Aib = CC(C)(N)C(=O)O

Sequence of Cellular tumor antigen p53 (Homo sapiens) (P04637 whole entry, looked up): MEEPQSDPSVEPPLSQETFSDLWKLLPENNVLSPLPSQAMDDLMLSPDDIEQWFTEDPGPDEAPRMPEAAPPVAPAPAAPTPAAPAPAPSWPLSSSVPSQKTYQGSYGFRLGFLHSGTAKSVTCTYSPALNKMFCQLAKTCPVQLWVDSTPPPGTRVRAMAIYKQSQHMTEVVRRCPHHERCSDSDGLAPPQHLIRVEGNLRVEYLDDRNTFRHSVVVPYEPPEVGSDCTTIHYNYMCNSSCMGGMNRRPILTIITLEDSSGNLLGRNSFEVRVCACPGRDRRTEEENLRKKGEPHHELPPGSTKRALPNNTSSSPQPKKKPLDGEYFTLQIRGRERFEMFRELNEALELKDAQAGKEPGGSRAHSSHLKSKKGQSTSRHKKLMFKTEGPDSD

With `CC1(C)C2CC[C@@]34CC(CC[C@H]3[C@]2(C)CC[C@@H]1O[C@@H]1O[C@H](CO)[C@@H](O)[C@H](O)[C@H]1O)[C@](C)(O)C4` (stereo not given in full), in experiment [1], the activation was -22.1%. The Potency entry in experiment [2] and in experiment [3] was “inactive” in each case.

Consider `CC1(C)CC[C@]2(C(=O)O)CC[C@]3(C)C(=CCC4[C@@]5(C)CC[C@H](O[C@H]6O[C@H](C(=O)O)[C@@H](O)[C@H](O[C@@H]7O[C@H](CO)[C@H](O)[C@H](O)[C@H]7O)[C@H]6O)C(C)(C)C5CC[C@]43C)[C@@H]2C1` (stereo not given in full), for which the activation in experiment [1] was -5.36%. Further, the Potency entry in experiment [2] and in experiment [3] was “inactive” throughout.

Consider `OC1COC(OCC2OC(OCCc3ccccc3)C(O)C(O)C2O)C(O)C1O` (stereo not given), for which the activation in experiment [1] is -11.5%. The Potency result in experiment [2] and in experiment [3] was “inactive” in each case.

For the molecule `CC[C@@H](C)[C@H](N)C(=O)N1Cc2ccccc2C1`, the activation in experiment [1] is 3.82%. Moreover, the Potency entry in experiment [2] and in experiment [3] was “inactive” throughout.

Take `CC[C@@H](C)[C@H](NC(=O)C(C)(C)NC(=O)[C@H](CCC(N)=O)NC(=O)C(C)(CC)NC(=O)[C@H](Cc1c[nH]c2ccccc12)NC(C)=O)C(=O)N[C@H](C(=O)NC(C)(C)C(=O)N[C@@H](CC(C)C)C(=O)NC(C)(C)C(=O)N1CCC[C@H]1C(=O)N[C@@H](CCC(N)=O)C(=O)NC(C)(C)C(=O)N1CC(O)C[C@H]1C(=O)NC(C)(CC)C(=O)C1CC[C@@H](C(=O)N[C@@H](Cc2ccccc2)C(=O)NCC(=O)O)N1)C(C)O` (stereo not given in full) (Ac-W[ξIva]Q[Aib][aIle][Thr(3ξ)][Aib]L[Aib]PQ[Aib][X8]-X9): in experiment [1], the activation was 3.57%. The activity change, negative = inhibition was -2.86% [at 11.2 µM] in experiment [2] and 18.1% [at 11.2 µM] in experiment [3].

With `CC1=C2C3OC(=O)C(C)C3(O)CCC2(C)CCC1` (stereo not given), the activation in experiment [1] was 2.68%. The Potency result in experiment [2] and in experiment [3] was “inactive” in each case.

On to `CC(=O)N[C@H](Cc1ccc2ccccc2c1)C(=O)N[C@H](Cc1ccc(Cl)cc1)C(=O)N[C@H](Cc1cccnc1)C(=O)N[C@@H](CO)C(=O)N[C@@H](Cc1ccc(O)cc1)C(=O)N[C@H](CCCNC(N)=O)C(=O)N[C@@H](CC(C)C)C(=O)N[C@@H](CCCN=C(N)N)C(=O)N1CCC[C@H]1C(=O)N[C@H](C)C(N)=O` (Ac-[d2Nal][dPhe(4-Cl)][d3Pal]SY[dCit]LRP[dA]-NH2), for which the activation in experiment [1] is 13%. The Potency entry in experiment [2] and in experiment [3] was “inactive” in each case.

On to `CC1=CC(=O)CC(C)(C)C1CCC(C)O[C@@H]1O[C@H](CO)[C@@H](O)[C@H](O)[C@H]1O` (stereo not given in full), for which the activation in experiment [1] was -3.57%. Further, the Potency entry in experiment [2] and in experiment [3] was “inactive” in each case.

In the case of `CC(=O)O[C@H]1[C@H](O)C[C@@]2(C)C(CC[C@]3(C)C2CC=C2C4CC(C)(C)CC[C@]4(C(=O)O)CC[C@]23C)C1(C)C` (stereo not given in full), the activation in experiment [1] was -12.5%. Further, the Potency result in experiment [2] and in experiment [3] was “inactive” each time.

As to `CC1(C)CC[C@]2(C(=O)O)CC[C@]3(C)C(=CCC4[C@@]5(C)C[C@@H](O)[C@H](O)C(C)(C)C5CC[C@]43C)[C@@H]2[C@@H]1O` (stereo not given in full), in experiment [1], the activation was -0.893%. The Potency entry in experiment [2] and in experiment [3] was “inactive” throughout.

On to `Cc1ccc(C)c(S(=O)(=O)n2cnc3ccccc32)c1`, for which the activation in experiment [1] was 1%. Further, the Potency entry in experiment [2] and in experiment [3] was “inactive” each time.

With `O=C(Nc1ccc(Cl)cc1)C1CCCN(C(=O)c2cccc(-c3ccco3)c2)C1` (stereo not given), the activation in experiment [1] was -4.77%. In addition, the Potency result in experiment [2] and in experiment [3] was “inactive” throughout.

With `CC(=O)O[C@@H]1[C@H](O[C@@H]2OC[C@](O)(CO)[C@H]2O)[C@@H](O[C@@H]2O[C@@H](C)[C@H](O)[C@@H](O)[C@H]2O)[C@H](OC(=O)[C@]23CCC(C)(C)C[C@H]2C2=CCC4[C@@]5(C)C[C@H](O)[C@H](O[C@@H]6O[C@H](C(=O)O)[C@@H](O)[C@H](O)[C@H]6O)[C@@](C)(C(=O)O)C5CC[C@@]4(C)[C@]2(C)CC3)O[C@@H]1C` (stereo not given in full), the activation in experiment [1] is 18.3%. For the same molecule, the Potency entry in experiment [2] and in experiment [3] was “inactive” throughout.

For `Nc1nc(Nc2ccc(S(N)(=O)=O)cc2)n(C(=S)Nc2c(F)cccc2F)n1`, the Potency in experiment [1] was 2.13 µM (active). The Potency result in experiment [2] and in experiment [3] was “inactive” in each case.

Consider `OC[C@@]1(O)CO[C@H](OC[C@H]2O[C@@H](OC(CCCCc3ccc(O)cc3)CCc3ccc(O)cc3)[C@H](O[C@H]3OC[C@](O)(CO)[C@H]3O)[C@@H](O)[C@@H]2O)[C@@H]1O` (stereo not given in full), for which the activation in experiment [1] was -2.29%. Besides, the Potency entry in experiment [2] and in experiment [3] was “inactive” throughout.

Turning to `Nc1nc(NC2CC2)cc(-c2cccc(Cl)c2Cl)n1`, the Potency in experiment [1] is 6.01 µM (active). Further, the Potency entry in experiment [2] and in experiment [3] was “inactive” throughout.

On to `Cc1cc(F)ccc1-c1nc(NCCN=C(N)NC#N)nc2c1ccc(=O)n2-c1c(F)cccc1F`, for which, in experiment [1], the activation is -4.46%. In addition, the Potency entry in experiment [2] and in experiment [3] was “inactive” each time.

As to `O=C(O)C[C@H]1CCC(=O)[C@@H]1C/C=C\CCOC1OC(CO)C(O)C(O)C1O` (stereo not given in full), the activation in experiment [1] is -3.82%. For the same molecule, the Potency entry in experiment [2] and in experiment [3] was “inactive” throughout.

Take `CCS(=O)(=O)N1CC(CC#N)(n2cc(-c3ncnc4[nH]ccc34)cn2)C1`: the activation in experiment [1] is 4.89%. Further, the Potency entry in experiment [2] and in experiment [3] was “inactive” throughout.

For the molecule `c1ccc(N2CCN(CCc3nn[nH]n3)CC2)cc1`, in experiment [1], the activation is -1.43%. The Potency entry in experiment [2] and in experiment [3] was “inactive” each time.

The values are drawn from PubChem BioAssay (NCATS).
